“And” between values parts separate entries of the source, which are not always exact repeats. Identical values can stand only once. Screen size: about 16,000 compounds; about 5,100 (32%) were called active. Roughly 25% stayed inconclusive and do not appear here. This is one part of the list. A number with no mark means an inactive call. Calls come from the whole dose curve; as a rule, active = well fitted curve in the direction sought with a large enough effect; inconclusive = small, poorly fitted or top-dose-only effect, or effect the other way; inactive = no such curve, though single readings can be large or run the other way.

For orientation: AC50 means the concentration at which the activity in the assay is half-maximal.
% is set by controls: 0 for no effect and ±100 for the full control effect.

Sequence of Cytochrome P450 3A4 (Homo sapiens) (P08684 whole entry, looked up): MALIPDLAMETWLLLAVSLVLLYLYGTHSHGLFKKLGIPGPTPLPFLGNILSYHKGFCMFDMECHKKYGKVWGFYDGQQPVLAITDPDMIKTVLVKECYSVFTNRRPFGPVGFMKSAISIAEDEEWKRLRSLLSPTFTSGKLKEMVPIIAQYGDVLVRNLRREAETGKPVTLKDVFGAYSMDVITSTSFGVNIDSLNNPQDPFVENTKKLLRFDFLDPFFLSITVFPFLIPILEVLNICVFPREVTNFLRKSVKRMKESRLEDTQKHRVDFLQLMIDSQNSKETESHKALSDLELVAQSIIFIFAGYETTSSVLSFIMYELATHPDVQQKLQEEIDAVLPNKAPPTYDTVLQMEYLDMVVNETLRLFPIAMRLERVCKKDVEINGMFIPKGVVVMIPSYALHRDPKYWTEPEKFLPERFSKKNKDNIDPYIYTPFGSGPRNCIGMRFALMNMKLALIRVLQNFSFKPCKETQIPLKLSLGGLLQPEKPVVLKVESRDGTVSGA

This assay addresses Cytochrome P450 3A4 (Homo sapiens) (UniProt P08684). Put plainly: Cytochrome panel assay with activity outcomes. The conditions noted are these: recombinant CYP, pro-luciferin dealkylation, luminescence, p450-cyp3a4; series mostly up to 57.1 µM.
For `CC(C)OCCCN1CN(S(=O)(=O)c2cccc(Cl)c2)c2nc3ccccc3nc21`, the AC50 was 7.94 µM (active). Same read-out and setting: in the case of `O=c1c(-c2ccc(F)cc2)nc2cnc(N3CCOCC3)nc2n1C1CC1` it was “inactive”. Consider `CC(=O)NCCNc1nc(-c2cccc(NS(C)(=O)=O)c2)nc2ccccc12`, for which the AC50 is 15.8 µM (active). Turning to `O=C(N/N=C/c1cccnc1)c1ccc([N+](=O)[O-])cc1`, the AC50 entry is “inactive”.

Take `CC(C)(CO[C@H]1C[C@H]2CC[C@@]1(C)C2(C)C)[N+](=O)[O-]`: the activity, negative = inhibition was -5.92% [at 11.4 µM].

Turning to `Cc1nc2c3cnn(-c4ccc(C)c(C)c4)c3ncn2n1`, the AC50 was 17.8 µM (active). With `COc1cccc(Nc2ncc3ncc(=O)n(CCC#N)c3n2)c1`, the AC50 was 15.8 µM (active). Still for that read-out and setting: in the case of `O=C(Nc1ccc(Cl)cc1)OCc1cc(-c2ccccc2)on1` it was “inactive”. Take `Cc1sc(NC(=O)c2ccco2)c(C(c2cccnc2)N2CCCC2)c1C` (configuration not stated): the AC50 was 1.58 µM (active). Take `Cc1cc(C)nc(NC(=O)c2cccc([N+](=O)[O-])c2C)n1`: the AC50 result was “inactive”. The same measure, in the same setting: in the case of `Cc1ccc(C(=N)c2ccccc2Cc2cccc3ccccc23)c2ccccc12` it was 3.98 µM (active); in that of `Cn1c(=O)oc2cc(S(=O)(=O)NCCC(=O)N3CC=C(c4ccccc4)CC3)ccc21`, 12.6 µM (active). In the case of `CC(C)[C@H](NC(=O)OC(C)(C)C)[C@@H](O)CC(=O)C(C)(C)C`, the activity, negative = inhibition is -11% [at 11.4 µM]. For the compound `O=C1CCCC2=C1C(c1ccc(Cl)cc1)C1C(=O)c3ccccc3C1=N2` (configuration not stated), the AC50 was 14.1 µM (active). The same measure, in the same setting: in the case of `CCOc1ccc(/C=C/C(=O)Nc2ccc(OC)cc2[N+](=O)[O-])cc1` it was “inactive”. `CCOC(=O)c1nnn(-c2nc(OC)nc(N3CCCCC3)n2)c1-c1ccccc1`: the AC50 is 15.8 µM (active). In the case of `O=C(C[n+]1cccc(NC(=O)c2ccccc2)c1)c1ccc(NC(=O)c2ccccc2)cc1`, the activity, negative = inhibition was 9.66% [at 2.29 µM].

Turning to `COC(=O)c1cc(C#N)c(NCc2ccc(Cl)cc2Cl)nc1C`, the AC50 result was “inactive”. Consider `Cc1ccc(S(=O)(=O)N=Nc2c(O)[nH]c3cc(O)c(C(=O)O)cc23)cc1`, for which the activity, negative = inhibition was -1.68% [at 11.4 µM]. Take `O=C(c1sc2ccccc2c1Cl)N(Cc1ccccc1)C1CCS(=O)(=O)C1` (configuration not stated): the AC50 was 11.2 µM (active). Same read-out and setting: next, `CC1CCN(CCc2nc3cc(NC(=O)NC4CCCCC4)ccc3n2C)CC1`: “inactive”.

In the case of `COC(=O)C/C=C1\c2ccccc2[C@H](OC)[C@H]1C`, the activity, negative = inhibition was -2.89% [at 11.4 µM].

With `O=C(Nc1cccc(F)c1)N1CCCC2(CCN(C(=O)c3cnccn3)CC2)C1`, the AC50 was 12.6 µM (active). For the compound `Cc1nn(-c2ccccc2)c(Cl)c1/C=N/NC(=O)c1ccco1`, the AC50 entry was “inactive”. With `COc1cccc(N2C(=O)C(CC(=O)Nc3ccccc3)N(C3CCCCC3)C2=O)c1` (configuration not stated), the AC50 was 5.01 µM (active). On to `Cc1ccc(C(=O)Oc2cc(C)n(C)c(=O)c2)cc1`, for which the AC50 entry was “inactive”. Turning to `O=C(O)c1ccc(OCc2ccccc2)c(Cl)c1`, the activity, negative = inhibition was -32.8% [at 11.4 µM].

With `c1ccc2c(-n3ccnc3)nc(-c3ccoc3)nc2c1`, the AC50 was 0.2 µM (active). As to `COc1ccc(C(=O)c2ccccc2)c(O)c1`, the AC50 entry is “inactive”. As for `CN1CCN(c2ncncc2-c2ccc(C(=O)N(C)C)cc2)CC1`, the AC50 was 15.8 µM (active). On to `Cc1ccc(S(=O)(=O)Nc2ccccc2C(=O)c2ccc(C)c(C)c2)cc1`, for which the activity, negative = inhibition is -2.65% [at 11.4 µM].

As for `COc1ccc(Oc2ncc3ncc(=O)n(CCc4ccccc4)c3n2)cc1`, the AC50 was 1.26 µM (active). Take `CCc1nn(C)c(-c2n[nH]c(=S)n2N)c1Cl`: the AC50 entry is “inactive”. The same measure, in the same setting: next, `O=C(c1cc(C(F)(F)F)cc(C(F)(F)F)c1)N1CCC2(CCCN(Cc3nccs3)C2)CC1`: 20 µM (active). For the compound `C[C@]12C=CC(=O)C=C1CC[C@@H]1[C@H]3C[C@@H](O)[C@](O)(C(=O)CO)[C@@]3(C)C[C@H](O)[C@]12F`, the AC50 entry was “inactive”. Turning to `Cc1cc(C)cc(-n2c(O)c(C=NC3CCS(=O)(=O)C3)c3ccccc3c2=O)c1` (configuration not stated), the AC50 is 10 µM (active). The same measure, in the same setting: next, `COC(=O)[C@H](CCSC)NC(=O)NCc1ccccc1F`: 15.8 µM (active). Consider `CCOC(=O)CSc1nnc(NC(=O)c2cccc(S(=O)(=O)N3CCCCCC3)c2)s1`, for which the activity, negative = inhibition is -15.1% [at 2.29 µM].

Take `CCCCNC(=S)NNC(=O)CCn1nc(C)c(Br)c1C`: the AC50 was 4.47 µM (active).

In the case of `Clc1ccccc1-c1nccc(-n2ccnc2)n1`, the AC50 is 1.26 µM (active). In the case of `O=P(O)(COc1ccccc1)COc1ccccc1`, the AC50 result was “inactive”. With `Cc1cnc(CNc2ncncc2-c2ccc(N(C)C)cc2)cn1`, the AC50 was 2 µM (active).

Take `CCC1(C)CC(CCNS(=O)(=O)c2ccc(C)cc2)(c2ccc(C)cc2)CCO1` (configuration not stated): the AC50 is 3.55 µM (active). In the case of `CC(=O)N1CCC[C@@]2(CCN(c3ncccn3)C2)C1`, the AC50 entry was “inactive”. On the same count and under the same terms, in the case of `CC(=O)Oc1cc(C(F)(F)F)ccc1C(=O)O` it was “inactive”. The same measure, in the same setting: next, `CCN(CC(=O)NCc1cccs1)S(=O)(=O)c1ccc(C(C)C)cc1`: 7.08 µM (active); `CC(C)Oc1ccc(/C(O)=C2/C(=O)C(=O)N(Cc3cccnc3)C2c2ccco2)cc1` (configuration not stated): 14.1 µM (active). Take `COc1cccc(-c2ccc3ncnc(NCCNC(C)=O)c3c2)c1`: the concentration at half-maximal activity (AC50) is 15.8 µM (active).

As to `CC(C)Oc1ccc2ccccc2c1C=O`, the activity, negative = inhibition was 6.45% [at 2.29 µM]. Consider `N#Cc1cccc(-c2nc3cnc(Nc4ccccc4)nc3n(C[C@H]3CCCO3)c2=O)c1`, for which the AC50 result is “inactive”. Still for that read-out and setting: in the case of `Cc1ccc(S(=O)(=O)N[C@H]2COC(=O)C/C=C\[C@H](C)[C@@H](NS(=O)(=O)c3ccc(C)cc3)COC(=O)C/C=C\[C@@H]2C)cc1` it was 3.98 µM (active). For the compound `COC(=O)[C@@]1(Cc2ccc(F)cc2)[C@H]2c3cc(C(=O)N(C)C)n(Cc4ccc(C)o4)c3C[C@H]2CN1C(=O)c1ccccc1`, the AC50 was 2.51 µM (active). Still for that read-out and setting: in the case of `COc1ccc(-c2nc(-c3ccccc3)c(-c3cc([N+](=O)[O-])ccc3C)[nH]2)cc1O` it was 5.01 µM (active).

Regarding `CCNC(=S)NNC(=O)Cc1ccccc1`, the AC50 entry was “inactive”. `C#CCOC(=O)Nc1ccc(=O)n(Cc2c(Cl)cccc2Cl)c1`: the AC50 result was “inactive”. For `Cc1snc(SCC(=O)N/N=C(\N)COc2cccc(C(F)(F)F)c2)c1C#N`, the AC50 is 3.16 µM (active). For the compound `CC(=O)CSc1nnc(Cc2ccc([N+](=O)[O-])cc2)o1`, the activity, negative = inhibition is 7.56% [at 2.29 µM]. The same measure, in the same setting: in the case of `O=c1n(-c2ccccc2)c(=O)n2n1CC[C@H]1/C(=N\OC[C@@H](O)COCc3ccco3)[C@H]3O[C@@H]3[C@@H](O)[C@@H]12` it was -24.1% [at 11.4 µM] and -23% [at 11.4 µM].

As for `CC1(C)[C@@H]2CC[C@]1(CC(=O)O)[C@H](Cl)C2`, the activity, negative = inhibition is -12.3% [at 11.4 µM]. In the case of `NC(=O)C1CCN(C(=O)CN2C(=O)c3ccccc3S2(=O)=O)CC1`, the AC50 entry was “inactive”. For the compound `Clc1ccc(Cc2nc(-c3cccnc3)no2)cc1`, the AC50 is 2.51 µM (active). `CO[C@H]1COC(=O)[C@@H](CCSC)NC(=O)C/C=C\[C@@H](C)[C@H](OC)COC(=O)[C@@H](OCc2ccccc2)/C=C\[C@@H]1C`: the activity, negative = inhibition is -27.8% [at 11.4 µM]. Still for that read-out and setting: next, `O=[N+]([O-])c1ccc2c(c1)S(=O)c1ccccc1-2` (configuration not stated): -11.3% [at 11.4 µM].

With `C/C(=C/C(=O)NCc1ccccc1)C(=O)O`, the AC50 result was “inactive”. Take `N#Cc1cccc(NC(=O)N2CC[C@@]3(CCCN(S(=O)(=O)c4ccccc4)C3)C2)c1`: the concentration at half-maximal activity (AC50) was 3.16 µM (active). `CN(C)CCNCCN`: the activity, negative = inhibition was -3.91% [at 11.4 µM].

For `Cc1ccc(S(=O)(=O)N/N=C/c2ccc(OC3CSC3)cc2)cc1`, the activity, negative = inhibition is -21.9% [at 2.29 µM].

As to `CC(C)CSC[C@@H]1O[C@H](n2cnc3c(N)nccc32)[C@H](O)[C@@H]1O`, the activity, negative = inhibition is -25.4% [at 11.4 µM]. The same measure, in the same setting: in the case of `Cc1cccc(-n2c(=O)c3c(n4cnnc24)-c2ccccc2CC32CCCCC2)c1` it was -17.5% [at 2.29 µM]. In the case of `O=C(O)CSCCc1ccccc1`, the activity, negative = inhibition is 0.346% [at 11.4 µM].

In the case of `Cc1ccc(N(C(=O)c2csnn2)C(C(=O)NC(C)(C)C)c2cccs2)cc1` (configuration not stated), the AC50 is 7.08 µM (active). `CN1CCN(c2ncc3nc(-c4ccccc4)c(=O)n(C)c3n2)CC1`: the AC50 result is “inactive”. With `COc1cccc(N2CCN(C(=S)Nc3cccc(C)c3)CC2)c1`, the AC50 is 3.55 µM (active). Still for that read-out and setting: next, `O=C(CCNS(=O)(=O)c1ccc2c(c1)CCC(=O)N2)NCc1ccc2c(c1)OCO2`: 1.41 µM (active); `CCOc1ccc(Cl)cc1CNCCNCCO`: “inactive”. For `CO[C@H]1COC(=O)[C@H]2CCCN2C(=O)[C@@H](C)COC(=O)C/C=C\[C@@H]1C`, the activity, negative = inhibition is -39.8% [at 11.4 µM]. As for `Cn1c(=O)c2c(ncn2CCO)n(C)c1=O`, the AC50 result was “inactive”.
